By inhibition is commonly meant the relative decrease from the control value, in per cent.

Active and inactive are the calls of the source.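 Rule for the calls, unless noted: active = NADPH fluorescence slope more negative than the mean of all samples by about 3 SD, 99.7% confidence; inactive = the rest.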

Test [1] in a line: inhibitors of TNFa-induced NFkB p65 translocation, primary screen, imaging, HUVEC, MLSMR starter and 10KST1 sets (AID 438;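 active = inhibition above 20% together with a positive visual image hit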;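 note: compound added about 3h40 before a 20 min TNFalpha stimulation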;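 for inhibition: signal is the nuclear over cytoplasmic p65 intensity ratio per well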). The conditions noted are these: HUVEC TNFa-induced p65 nuclear translocation; cell count: measured here: nuclei count (cytotoxicity indicator), at 2.08 µM; inhibition: at 2 µM, stronger effect = higher value, 0% TNFa-plus-vehicle, 100% no-TNFa wells.
The nature of test [2]: inhibitors of mutant huntingtin aggregation, primary screen, imaging, exon1htt(103Q)mCFP cells, high-content imaging (AID 483;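 active = visual image review flags a hit and inhibition of aggregation exceeds 20%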;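 note: compound exposure lasted 3 days before fixation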;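 for nuclei count: percent of the per-plate median nuclei count of sample wells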). The conditions noted are these: exon1htt(103Q)mCFP cell line, aggregate imaging, at 2 µM; inhibition of aggregation: stronger effect = higher value; nuclei count: measured here: cell count, toxicity.
Test [3] is described as follows: inhibitors of E-selectin induction by TNFa, primary screen, imaging, HUVEC, immunofluorescence, MLSMR starter and 10KST1 sets (AID 487;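 active = visually confirmed hit in the image check and inhibition above 20%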;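 for inhibition: signal is fraction of cell area covered by stained E-selectin grains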;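 for nuclei count: 100% = median nuclei count of all wells on the same plate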). To be noted: HUVEC TNFalpha-induced E-selectin immunofluorescence imaging, at 2 µM; inhibition: stronger effect = higher value; nuclei count: measured here: cell number, toxicity.
The target of test [4] is Voltage-gated potassium channel subunit beta-2 (Rattus norvegicus) (UniProt P62483). In words: KvBeta enzyme negative modulators, primary screen, biochemical, NADPH fluorescence (AID 622;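 active = fluorescence slope higher than the sample average by over 3 SD, cut at about -0.22 in these data, passing the limit was not always enough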;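 note: slope of raw intensity against log time taken from 70 to 1610 s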). The conditions noted are these: recombinant KvBeta, 4-cyanobenzaldehyde reduction, at 10 µM, stronger effect = higher value.
Test [5] shares this target. In words: KvBeta positive modulators, primary screen, biochemical, NADPH fluorescence (AID 623).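 Note: fluorescence intensity change per second fitted from 20 to 320 s.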 The conditions noted are these: Recombinant KvBeta, NADPH fluorescence decrease slope, 10 min; at 10 µM; stronger effect = lower value.
In test [6] the target is Alpha-2C adrenergic receptor (Homo sapiens) (UniProt P18825). Kind of test: modulators of alpha2C/GIRK thallium flux, primary screen, cell-based, HEK293 alpha2C/GIRK1/2 (AID 624;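 active = fluorescence slope after compound addition differing from the mean of all screened samples at 99.7% confidence, in either direction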;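 note: slope of fluorescence ratio to pre-addition baseline per second over 15 to 24 s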). The conditions noted are these: thallium flux BTC fluorescence, at 10 µM, actives lie on both sides.
Test [7] in a line: inhibitors of Sendai virus-induced IRF3 signaling, primary screen, TLR/RLR signaling modifier project, cell-based, Sendai virus stimulus, luciferase, 10K MLSCN set (AID 602276;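 active = inhibition at or above 50% at 10 µM; inactive = inhibition below 50%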;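 note: firefly luciferase from ISG56 promoter only with Renilla not read in this screen; 0% = Sendai virus plus DMSO and 100% = medium plus DMSO without virus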). The conditions noted are these: HEK293 RL24 IRF3 luciferase reporter, at 10 µM, stronger effect = higher value. In general terms: A reporter such as luciferase makes a cellular process visible.
Test [8] can be described thus: inhibitors of poly I:C-induced TLR3 signaling, primary screen, cell-based, poly I:C stimulus, luciferase, 10K MLSCN set (AID 602277;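 active = inhibition of the reporter signal at or above 50%; inactive = inhibition below 50%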). To be noted: HEK293-TLR3 RL24 IRF3 luciferase reporter, at 10 µM, stronger effect = higher value.

Sequence of Alpha-2C adrenergic receptor (Homo sapiens) (P18825 whole entry, looked up): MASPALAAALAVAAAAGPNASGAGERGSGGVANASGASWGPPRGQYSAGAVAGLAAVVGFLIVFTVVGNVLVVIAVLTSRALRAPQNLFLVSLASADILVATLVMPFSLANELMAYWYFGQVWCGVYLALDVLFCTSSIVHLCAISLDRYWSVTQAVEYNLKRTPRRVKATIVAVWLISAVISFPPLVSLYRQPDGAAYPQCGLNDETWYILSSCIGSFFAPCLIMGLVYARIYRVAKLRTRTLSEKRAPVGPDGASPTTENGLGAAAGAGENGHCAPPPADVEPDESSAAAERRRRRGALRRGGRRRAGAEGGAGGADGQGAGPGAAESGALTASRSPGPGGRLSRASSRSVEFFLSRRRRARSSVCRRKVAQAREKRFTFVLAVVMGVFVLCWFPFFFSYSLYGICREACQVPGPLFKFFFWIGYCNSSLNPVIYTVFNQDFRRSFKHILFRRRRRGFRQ
Sequence of Voltage-gated potassium channel subunit beta-2 (Rattus norvegicus) (P62483 whole entry, looked up): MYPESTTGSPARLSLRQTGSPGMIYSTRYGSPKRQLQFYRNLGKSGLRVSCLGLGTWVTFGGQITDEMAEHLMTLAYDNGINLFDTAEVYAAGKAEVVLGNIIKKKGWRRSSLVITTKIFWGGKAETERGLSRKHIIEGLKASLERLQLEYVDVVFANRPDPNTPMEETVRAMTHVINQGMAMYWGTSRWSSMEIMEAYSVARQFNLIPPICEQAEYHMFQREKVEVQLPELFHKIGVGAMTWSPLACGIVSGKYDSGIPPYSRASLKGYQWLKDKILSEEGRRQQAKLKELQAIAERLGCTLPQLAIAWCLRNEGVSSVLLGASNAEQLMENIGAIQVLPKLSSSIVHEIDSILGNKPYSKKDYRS

With `CCOc1ccc(NC(=O)CN(c2cc(C)cc(C)c2)S(=O)(=O)c2c(C)noc2C)cc1`, in test [1], the cell count came out at 785. Besides, the inhibition is -1.1% (inactive) in test [1], -14.8% (inactive) in test [3], 13.8% (inactive) in test [7] and -22.3% (inactive) in test [8]. Further, the inhibition of aggregation in test [2] is 23.6% (inactive). Besides, the figures for the nuclei count in test [2] and in test [3] were 99.2% and 105%, respectively. The fluorescence slope in test [4] was -0.574 (inactive). Further, the NADPH fluorescence slope in test [5] is 1.1e-05 (inactive). Also, the slope in test [6] was 0.0058 (inactive).

For the compound `Cc1cc2n(n1)C(c1ccccc1)Nc1ccccc1-2` (centres undefined), the cell count in test [1] was found to be 410. Besides, the inhibition is -1.3% (inactive) in test [1], -13.2% (inactive) in test [3], -11.9% (inactive) in test [7] and -26.7% (inactive) in test [8]. In addition, in test [2], the inhibition of aggregation was -2.5% (inactive). For the same compound, the nuclei count in test [2] is 101%; in test [3], 119%. Moreover, the fluorescence slope in test [4] was -0.512 (inactive). In test [5], the NADPH fluorescence slope is -3.7e-05 (inactive). In test [6], the slope was 0.00459 (inactive).

Turning to `Cc1nc(N2CCc3ccccc32)[nH]c(=O)c1CCC(C)C`, in test [1], the cell count worked out at 345. In addition, the inhibition in test [1] is -1.1% (inactive); in test [3] it was -114% (inactive); in test [7] it was 0.138% (inactive); in test [8], 3.18% (inactive). The inhibition of aggregation in test [2] is -19.6% (inactive). The values for the nuclei count in test [2] and in test [3] were 112% and 135%, respectively. For the same compound, the fluorescence slope in test [4] is -0.439 (inactive). In addition, the NADPH fluorescence slope in test [5] was -4.2e-05 (inactive). The slope in test [6] was 0.00282 (inactive).

Regarding `CCC1(NC(C)=O)CC2CC1CC2NC(C)=O` (centres undefined), the cell count in test [1] was found to be 340. The inhibition is -1.4% (inactive) in test [1], -37.4% (inactive) in test [3], 1.63% (inactive) in test [7] and 3.3% (inactive) in test [8]. Moreover, the inhibition of aggregation in test [2] is -4.3% (inactive). Also, the values for the nuclei count in test [2] and in test [3] were 100% and 103%, respectively. Besides, the fluorescence slope in test [4] was -0.614 (inactive). Moreover, the NADPH fluorescence slope in test [5] is -1.3e-05 (inactive). Moreover, the slope in test [6] was 0.00321 (inactive).

`COc1cc(NC(=O)Cc2ccccc2OC)cc(OC)c1`: the cell count in test [1] came out at 575. In addition, the inhibition was -4.8% (inactive) in test [1], -96.9% (inactive) in test [3], -19% (inactive) in test [7] and -15% (inactive) in test [8]. The inhibition of aggregation in test [2] was 9.8% (inactive). Also, the results for the nuclei count in test [2] and in test [3] were 81.8% and 87.6%, respectively. For the same compound, in test [4], the fluorescence slope is -0.452 (inactive). The NADPH fluorescence slope in test [5] is -2e-05 (inactive). In addition, the slope in test [6] is 0.00483 (inactive).

`COc1ccc(S(=O)(=O)N2CCCC2C(=O)Nc2ccc(C)cc2)cc1` (centres undefined): in test [1], the cell count worked out at 469. Further, the inhibition in test [1] is 42.3% (active); in test [3], -11.9% (inactive); in test [7] it was 12.2% (inactive); in test [8], 7.96% (inactive). The inhibition of aggregation in test [2] was -25% (inactive). Also, the nuclei count in test [2] came out at 130%; in test [3] it was 73.3%. For the same compound, the fluorescence slope in test [4] is -0.498 (inactive). Moreover, the NADPH fluorescence slope in test [5] was -5.1e-05 (inactive). For the same compound, the slope in test [6] was 0.00758 (inactive).

`O=C(C1CCCN(S(=O)(=O)c2ccc(Br)s2)C1)N1CCCCCC1` (centres undefined): the cell count in test [1] was 217. For the same compound, the inhibition was -1.9% (inactive) in test [1], 30.6% (inactive) in test [3], 2.37% (inactive) in test [7] and 13.4% (inactive) in test [8]. Also, in test [2], the inhibition of aggregation was 5.7% (inactive). Also, the figures for the nuclei count in test [2] and in test [3] were 75.1% and 31.6%, respectively. For the same compound, the fluorescence slope in test [4] was -0.378 (inactive). Besides, in test [5], the NADPH fluorescence slope is -4.5e-05 (inactive). Also, the slope in test [6] was 0.00305 (inactive).

On to `CCOC(=O)N1CCN(Cc2nc3c(c(=O)n(C)c(=O)n3C)n2Cc2ccccc2)CC1`, for which, in test [1], the cell count came out at 598. The inhibition is 2.9% (inactive) in test [1], 0.1% (inactive) in test [3], 9% (inactive) in test [7] and 14.8% (inactive) in test [8]. Moreover, the inhibition of aggregation in test [2] was -8.1% (inactive). In addition, the nuclei count in test [2] is 120%; in test [3], 115%. Further, the fluorescence slope in test [4] was -0.538 (inactive). Besides, the NADPH fluorescence slope in test [5] was -3.9e-05 (inactive). In test [6], the slope was 0.00607 (inactive).

`CCOC(=O)Cn1c(CN(C)Cc2ccccc2)nc2c1c(=O)n(C)c(=O)n2C`: the cell count in test [1] amounted to 241. In addition, the inhibition in test [1] was 6.8% (inactive); in test [3] it was 26.4% (inactive); in test [7], 13.2% (inactive); in test [8], 10.8% (inactive). Moreover, in test [2], the inhibition of aggregation was 6.2% (inactive). In addition, the nuclei count in test [2] came to 92.6%; in test [3], 94.7%. The fluorescence slope in test [4] is -0.278 (inactive). Further, the NADPH fluorescence slope in test [5] is -3.7e-05 (inactive). In addition, in test [6], the slope was 0.00521 (inactive).

Consider `CCNc1ccc(C(=O)OCC)cc1NC(=O)c1cc(S(=O)(=O)N2CCOCC2)ccc1C`, for which the cell count in test [1] was determined as 772. In addition, the inhibition in test [1] is 7.3% (inactive); in test [3] it was -81.9% (inactive); in test [7] it was -4.65% (inactive); in test [8], -25.5% (inactive). Further, in test [2], the inhibition of aggregation was 31.2% (inactive). Moreover, the nuclei count worked out at 93.3% in test [2] and 114% in test [3]. Also, the fluorescence slope in test [4] is -0.551 (inactive). Further, the NADPH fluorescence slope in test [5] was 4.9e-05 (inactive). In addition, in test [6], the slope is 0.00574 (inactive).

For `C(=C\c1ccccc1)/CN1CCN(Cc2ccc3c(c2)OCCO3)CC1`, the cell count in test [1] was found to be 435. For the same compound, the inhibition in test [1] was 0.5% (inactive); in test [3], -26.4% (inactive); in test [7] it was 14% (inactive); in test [8], 19.9% (inactive). For the same compound, the inhibition of aggregation in test [2] is 2% (inactive). Besides, the nuclei count is 104% in test [2] and 120% in test [3]. Moreover, the fluorescence slope in test [4] was -0.442 (inactive). In test [5], the NADPH fluorescence slope was 2e-05 (inactive). Moreover, the slope in test [6] was 0.00636 (inactive).

Regarding `CN(C)CCN1C(=O)C(O)=C(C(=O)c2cc3ccccc3o2)C1c1ccc(N(C)C)cc1` (centres undefined), the cell count in test [1] came to 577. The inhibition in test [1] is 5.8% (inactive); in test [3], 23.3% (inactive); in test [7] it was 7.8% (inactive); in test [8], 27.2% (inactive). In addition, in test [2], the inhibition of aggregation is 11.6% (inactive). For the same compound, the figures for the nuclei count in test [2] and in test [3] were 95.2% and 109%, respectively. The fluorescence slope in test [4] is -0.549 (inactive). Further, the NADPH fluorescence slope in test [5] is -2.9e-05 (inactive). For the same compound, in test [6], the slope is 0.00711 (inactive).

As for `Cc1c(C(=O)OCc2ccccc2)[nH]c2c1C(=O)CC(c1ccco1)C2` (centres undefined), the cell count in test [1] was 721. For the same compound, the inhibition is 12.7% (inactive) in test [1], -63.1% (inactive) in test [3], 45.4% (inactive) in test [7] and 80.4% (active) in test [8]. In test [2], the inhibition of aggregation was -170% (inactive). The nuclei count worked out at 3.7% in test [2] and 107% in test [3]. Further, in test [4], the fluorescence slope is -0.569 (inactive). Moreover, in test [5], the NADPH fluorescence slope was -1.8e-05 (inactive). Moreover, the slope in test [6] is 0.00645 (inactive).

For the compound `Nc1ccc(C(=O)OCCCc2nc3ccccc3[nH]2)cc1`, in test [1], the cell count was found to be 366. In addition, the inhibition in test [1] was -2.2% (inactive); in test [3] it was 9% (inactive); in test [7], -17.1% (inactive); in test [8], -17.7% (inactive). The inhibition of aggregation in test [2] is 10.5% (inactive). Moreover, the values for the nuclei count in test [2] and in test [3] were 95.7% and 92.5%, respectively. Also, the fluorescence slope in test [4] is -0.589 (inactive). Also, in test [5], the NADPH fluorescence slope was -5.8e-05 (inactive). For the same compound, the slope in test [6] is 0.00614 (inactive).

The values above are taken from PubChem BioAssay.
